The list shows a part of the results. Calls of active or inactive are those of the source.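 How the source made its calls, unless noted: active means mean inhibition over three repeats above a set limit taken from the earlier primary screen (cut at about 37% in these data); inactive means the rest.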
target: Protein-arginine deiminase type-4 (Homo sapiens) (UniProt Q9UM07); experiment: protein arginine deiminase 4 blockade, retest – biochemical, fluorescence polarization, confirmation (AID 488796;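 active means mean inhibition across replicates above the hit cutoff set by the earlier primary screen, cut at about 15% in these data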;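 further: inhibitors block active-site labeling by the probe so polarization falls; 0% = PAD4 with probe and DMSO and 100% = probe without PAD4 enzyme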); conditions: recombinant PAD4, RCA probe fluorescence polarization; at 6.36 µM; stronger effect = higher value
Sequence (Q9UM07 whole entry, looked up): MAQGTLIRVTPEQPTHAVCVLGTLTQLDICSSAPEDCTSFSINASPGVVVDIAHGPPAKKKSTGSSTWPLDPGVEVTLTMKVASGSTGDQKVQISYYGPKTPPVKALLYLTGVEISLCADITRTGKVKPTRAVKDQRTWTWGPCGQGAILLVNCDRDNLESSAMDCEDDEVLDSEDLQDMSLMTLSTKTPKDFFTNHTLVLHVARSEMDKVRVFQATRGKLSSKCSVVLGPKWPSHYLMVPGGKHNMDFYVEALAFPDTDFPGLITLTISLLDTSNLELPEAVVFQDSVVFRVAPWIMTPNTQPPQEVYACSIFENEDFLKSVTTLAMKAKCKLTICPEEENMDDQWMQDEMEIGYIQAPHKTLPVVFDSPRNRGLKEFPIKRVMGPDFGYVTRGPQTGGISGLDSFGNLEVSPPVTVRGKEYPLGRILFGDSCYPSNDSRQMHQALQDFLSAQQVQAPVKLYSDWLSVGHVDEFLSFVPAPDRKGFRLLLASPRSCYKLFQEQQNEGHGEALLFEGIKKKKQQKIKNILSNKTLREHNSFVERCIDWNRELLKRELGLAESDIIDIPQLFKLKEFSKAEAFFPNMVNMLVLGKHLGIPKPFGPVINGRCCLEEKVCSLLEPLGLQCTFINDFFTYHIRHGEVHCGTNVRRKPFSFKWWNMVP

Row | SMILES | inhibition
1 | Cc1cc(C(=O)CSc2nc(N)cc(=O)[nH]2)c(C)n1CCc1ccc(Cl)cc1 | 13.4% (inactive)
2 | COc1ccc(C(=O)Nc2nc(-c3ccc(S(=O)(=O)N4CCOCC4)cc3)cs2)cc1 | 18.9% (active)
3 | CN(C)S(=O)(=O)c1cccc(-c2nn(-c3ccccc3)cc2/C=C2\SC(=S)N(CC(=O)O)C2=O)c1 | 2.15% (inactive)

target: Serine protease HTRA1 (Homo sapiens) (UniProt Q92743); experiment: confirming inhibition of human HTRA1 – biochemical, fluorescence polarization, confirmation (AID 540248); conditions: recombinant HTRA1, FP-rhodamine activity-based probe, at 5.96 µM, stronger effect = higher value;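 further: 0% = HTRA1 with DMSO and 100% = wells lacking HTRA1; inhibitors block probe binding so polarization drops and inhibition rises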

Row | SMILES | inhibition
4 | N#C/C(=C\c1ccc(O)c(O)c1)C(=O)NCc1ccccc1 | 84.8% (active)
5 | O=C(N/N=C/c1cccnc1)c1cc2ccccc2cc1O | 13.8% (inactive)
6 | CC(C)C1N=C2c3ccccc3N=C(SCC(=O)c3ccc(O)c(O)c3)N2C1=O (stereo not given) | 57% (active)
7 | Cc1ccc(/C=N/NC(=O)c2cc3ccccc3cc2O)o1 | 38.8% (active)

target: Toll-like receptor 9 (Homo sapiens) (UniProt Q9NR96); experiment: disruptors of TLR9 binding to MyD88 – cell-based, CHO, BLA complementation, fluorescence, triplicate, confirmation (AID 540250;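 active means mean inhibition across three repeats above about 21% taken from the earlier screen, limit read from the data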;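 further: blue over green emission ratio reports constitutive TLR9 MyD88 association via BLA complementation; 0% = DMSO vehicle wells and 100% = clavulanate BLA inhibitor wells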); conditions: CCF4 FRET ratio, at 4.98 µM, stronger effect = higher value
Sequence (Q9NR96 whole entry, looked up): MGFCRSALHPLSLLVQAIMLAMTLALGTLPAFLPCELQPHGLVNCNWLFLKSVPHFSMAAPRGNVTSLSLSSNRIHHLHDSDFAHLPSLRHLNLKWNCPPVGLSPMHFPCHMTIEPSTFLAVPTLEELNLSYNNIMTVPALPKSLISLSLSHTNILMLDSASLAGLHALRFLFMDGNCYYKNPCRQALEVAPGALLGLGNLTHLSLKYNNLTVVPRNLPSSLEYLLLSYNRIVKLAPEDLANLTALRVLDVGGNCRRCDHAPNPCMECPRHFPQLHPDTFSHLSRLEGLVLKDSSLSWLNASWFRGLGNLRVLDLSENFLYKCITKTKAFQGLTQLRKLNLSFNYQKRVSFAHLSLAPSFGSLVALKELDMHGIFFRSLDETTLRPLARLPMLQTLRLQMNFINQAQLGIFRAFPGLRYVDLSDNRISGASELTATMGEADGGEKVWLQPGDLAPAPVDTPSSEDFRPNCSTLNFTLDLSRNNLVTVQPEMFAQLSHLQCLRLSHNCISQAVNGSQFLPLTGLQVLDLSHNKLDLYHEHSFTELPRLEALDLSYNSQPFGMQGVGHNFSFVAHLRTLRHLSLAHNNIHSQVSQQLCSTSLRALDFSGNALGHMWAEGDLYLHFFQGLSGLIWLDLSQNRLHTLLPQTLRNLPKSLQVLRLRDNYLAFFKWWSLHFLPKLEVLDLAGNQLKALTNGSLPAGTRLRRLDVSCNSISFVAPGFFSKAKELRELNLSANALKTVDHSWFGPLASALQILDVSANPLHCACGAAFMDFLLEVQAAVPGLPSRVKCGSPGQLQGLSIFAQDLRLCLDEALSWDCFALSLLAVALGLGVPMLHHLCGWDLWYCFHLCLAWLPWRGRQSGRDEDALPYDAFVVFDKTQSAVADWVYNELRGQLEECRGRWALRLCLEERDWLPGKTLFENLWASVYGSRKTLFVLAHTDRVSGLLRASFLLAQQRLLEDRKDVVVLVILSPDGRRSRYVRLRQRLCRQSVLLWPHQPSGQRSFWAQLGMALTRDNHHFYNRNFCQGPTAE

Row | SMILES | inhibition
8 | COc1cc(/C=C(\C#N)c2nc3c(s2)CC(C)CC3)ccc1O (stereo not given) | 7.82% (inactive)
9 | O=C(/C=C(O)/C=C/c1ccc(O)cc1)/C=C/c1ccc(O)cc1 | 39.7% (active)
10 | Nc1c(C(=O)c2cccs2)sc2nsc(SCCN3CCCCC3)c12 | 31.7% (active)

From PubChem BioAssay
